Hits are enriched below; roughly 3% of the tested compounds scored in any of these assays.
ROMK mod: ROMK potassium channel modulators, primary screen, cell-based, thallium flux, MLSMR library. ATP-sensitive inward rectifier potassium channel 1 (Homo sapiens), P48048. 130,000 tested, 2% active. AID 1918, 2009. B-score at 10 µM. Tet-inducible ROMK, thallium flux fluorescence; actives lie on both sides;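 active means signal ratio slope over the read window, or its plate-corrected B-score, at least 3 SD from the plate mean, either direction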;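 further: B-score of the F/F0 ratio slope over 7 to 12 s after thallium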
Target sequence (P48048 whole entry, looked up): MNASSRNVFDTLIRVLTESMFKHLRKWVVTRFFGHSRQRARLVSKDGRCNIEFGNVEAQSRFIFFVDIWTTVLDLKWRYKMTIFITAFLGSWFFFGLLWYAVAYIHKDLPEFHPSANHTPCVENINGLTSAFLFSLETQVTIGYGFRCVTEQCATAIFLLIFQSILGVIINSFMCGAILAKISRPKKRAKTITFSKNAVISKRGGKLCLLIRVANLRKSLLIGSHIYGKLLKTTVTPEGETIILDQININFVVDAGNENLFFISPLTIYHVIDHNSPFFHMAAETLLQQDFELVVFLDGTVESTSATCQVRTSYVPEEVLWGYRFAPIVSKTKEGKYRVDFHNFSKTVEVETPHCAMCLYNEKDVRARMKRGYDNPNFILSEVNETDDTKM
14-3-3 Bad PPI: inhibitors of 14-3-3 zeta/Bad binding, primary screen, biochemical, TR-FRET, bovine 14-3-3 zeta | TR-FRET 14-3-3zeta/Dy647-pBad peptide displacement, 1 h | 14-3-3 protein zeta/delta (Bos taurus), P63103 | 220,000 tested, 0.71% active | inhibition, % at 21.7 µM;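 active means inhibition above about 70%, limit read from the data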
Target sequence (P63103 whole entry, looked up): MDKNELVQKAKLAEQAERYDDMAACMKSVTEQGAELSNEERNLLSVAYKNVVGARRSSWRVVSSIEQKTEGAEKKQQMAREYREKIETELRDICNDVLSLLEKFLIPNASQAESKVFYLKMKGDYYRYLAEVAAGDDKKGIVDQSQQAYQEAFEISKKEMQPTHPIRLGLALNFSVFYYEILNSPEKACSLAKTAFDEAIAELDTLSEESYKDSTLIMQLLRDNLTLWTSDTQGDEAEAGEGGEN
zVAD death inh: inhibitors of zVAD-triggered necroptosis, primary screen, L929 cells. L929 zVAD necroptosis rescue, ATP luminescence, 24 h; with zVAD 60 µM. viability rescue, % at 10 µM. 220,000 tested, 0.38% active. AID 1377, 2008;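 active means activation, scaled between plate controls, above about 75%, limit read from the data; inactive means activation under that limit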
Efa HMGR inh: inhibitors of E. faecalis class II HMGR, primary screen, biochemical, Enterococcus faecalis; purified E. faecalis HMGR, NADPH absorbance 340 nm kinetic; AID 1066, 2008; inhibition, % at 10 µM; 190,000 tested, 0.41% active; HMG-CoA reductase (Enterococcus faecalis, mvaE);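 active means inhibition above a set limit, the median over all tested compounds plus 3 SD, cut at about 9.5% in these data; inconclusive means no clear call, values can overlap the other calls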;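 further: enzyme runs in reverse so mevalonate oxidation gives rising NADPH absorbance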
Calpain2 inh: inhibitors of pig calpain II, primary screen, biochemical, fluorogenic peptide substrate, 1536-well | purified calpain II, 30 min | inhibition, % at 16 µM | 220,000 tested, 0.37% active;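 active means inhibition above about 50%, limit read from the data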
TNF death inh: inhibitors of TNF-alpha triggered necroptosis, primary screen, cell-based, Jurkat FADD-/-, single concentration | activation (protection from cell death), % at 10 µM | 220,000 tested, 0.068% active | AID 463075, 2010 | Jurkat FADD-/- TNF necroptosis rescue, ATP luminescence, 24 h; 0 = TNF only, 100 = no-TNF cells;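 active means activation, meaning protection from cell death, of at least 50% relative to plate controls; inactive means activation below 50%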;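 further: necroptosis triggered by 40 ng/mL TNF-alpha added together with compound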
ROMK retest: ROMK channel modulator hit retest, confirmation, cell-based, thallium flux, duplicate, resupplied hits; normalized thallium flux (F/F0 slope) at 10 µM; AID 1917, 2009; 3,000 tested, 54% active; fluorescence ratio; hits give low values; shares compounds with ROMK mod;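 active means Flux at 10 µM at least 3 SD below or above vehicle control mean in one or both replicates; inconclusive means no clear call, values can overlap the other calls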
Numbers stand for hits; n = inactive; u = inconclusive; x = no result given.

SMILES	ROMK mod	14-3-3 Bad PPI	zVAD death inh	Efa HMGR inh	Calpain2 inh	TNF death inh	ROMK retest
Cc1ccc2cc(C#N)c(NCCNC(=S)NCCCN(C)C)nc2c1C	-3.13	n	n	n	n	n	0.0572
OC(CNCCCCNCC(O)C(F)(F)F)C(F)(F)F (centres undefined)	2.67	n	n	n	n	n	n
Cc1ccc(CNC(=O)CCCc2ccccc2)cc1	x	n	n	n	n	n	x
COc1cc(C=C2C(=O)c3ccccc3C2=O)ccc1O	x	n	n	x	n	n	x
CC(=O)N1CCN(c2ccccc2NC(=O)COc2cc(C)ccc2C(C)C)CC1	x	n	n	n	n	n	n
COc1ccc(NC(=O)c2cc(-c3cccnc3)nc3c(C)c(C)ccc23)c(OC)c1	n	n	n	n	n	n	x
O=C1c2ccccc2C(=O)N1CCCCN(C(=O)c1cc2ccccc2oc1=O)c1ccc(Cl)cc1	-2.35	n	n	n	n	n	n
CCCCCCn1nc(C(=O)OCC(=O)NC2CCS(=O)(=O)C2)c2ccccc2c1=O (centres undefined)	n	n	n	n	n	n	x
CN(C)CCNC(=O)c1scc2c1CCCC2	x	n	n	x	n	n	n
CCN(CC)S(=O)(=O)c1ccc(Cl)c(NC(=O)COC(=O)c2cccn2C)c1	2.7	n	n	n	n	n	n
CSc1nc2[nH]c3c(c2c2nnnn12)CCCC3	x	n	n	n	n	n	n
CCOc1cc(-c2cc(-c3ccc(N)cc3)nc(N)c2C#N)ccc1O	5	x	n	n	n	n	n
N#C/C(=C/c1cc(Br)cs1)C(=O)NCC1CCCO1 (centres undefined)	x	n	n	n	n	n	0.0643
CN1C(=O)/C(=C2/C=Cc3ccccc3N2CCCS(=O)(=O)O)SC1=S	n	n	n	n	n	n	x
COc1ccccc1/C=C/C=N/NC(=O)CC1C(=O)NN=C1C (centres undefined)	-11.3	n	n	x	n	n	n
CCOC(=O)N1CCN(C(=O)C2CCCN(S(=O)(=O)c3cccnc3)C2)CC1 (centres undefined)	x	n	n	n	n	n	n
COc1ccc(OC)c(NC2c3ncccc3C(=O)N2Cc2ccco2)c1 (centres undefined)	n	n	n	n	n	n	x
CC(C)Cc1cc(C(=O)N2CCN(C(c3ccccc3)c3ccccc3)CC2)no1	x	n	n	n	n	n	0.062
Cc1ccccc1/C=N\NC(=O)c1csnn1	x	n	n	n	n	n	x
CN(C(=S)Nc1ccc(F)cc1)C1(c2ccccc2Cl)CCCCC1=O (centres undefined)	x	n	n	n	n	n	n
CCOC(=O)C1(CCOc2ccccc2)CCN(Cc2ccc(C)o2)CC1	-4.51	n	n	n	n	n	0.0674
N#CC1=C(N)SC(N)=C(C#N)C1c1ccc(C(F)(F)F)cc1	-3.55	n	n	n	n	n	0.0454
C=CCOc1ccccc1CNCc1ccc(F)cc1	n	n	n	n	n	n	x
CC(C)(C)c1ccc(C(=O)Nc2sc3c(c2C(=O)O)CCC3)cc1	n	n	n	n	n	n	n
CSc1ncccc1C(=O)OCc1cccc([N+](=O)[O-])c1	n	n	n	n	n	n	x
SMILES	ROMK mod	14-3-3 Bad PPI	zVAD death inh	Efa HMGR inh	Calpain2 inh	TNF death inh	ROMK retest
COc1ccccc1NC(=O)CCSc1nnnn1C	x	n	n	n	n	n	n
O=C(O)c1cccnc1Br	n	n	n	n	n	n	x
Cc1cc2nc3c(c(C(F)(F)F)n2n1)CCCC3	n	n	n	n	n	n	x
COc1ccc(C2CC(C)(c3ccc(OC)cc3)Nc3ccccc3N2)cc1 (centres undefined)	x	n	n	x	n	n	n
CC1(C)CC(=O)C2=C(C1)N(c1ccc(F)cc1)C(=O)CC2c1ccccc1 (centres undefined)	n	n	n	n	n	n	x
CCCCCc1ccc(OCCCC[n+]2ccccc2)c(CCCCC)c1	-4.92	n	n	n	n	n	0.0552
CCSc1nnc(NC(=O)NCC(F)(F)F)s1	2.6	n	n	n	n	n	n
COc1cccc(N2CCN(c3ncnc4c3[nH]c3ccccc34)CC2C)c1 (centres undefined)	n	n	n	n	n	n	0.059
CCOC(=O)C1=C(Cc2ccc(F)cc2)C(=O)c2ccccc2C1=O	-3.28	n	n	n	n	n	0.0608
O=C(CN(C(=O)CNC(=O)c1ccco1)c1ccc2c(c1)OCCO2)NC1CCCC1	n	n	n	n	n	n	x
Cn1c(CSCc2ccc(Cl)c(Cl)c2)n[nH]c1=S	x	n	n	n	n	n	x
N#C/C(C(=O)Oc1ccccc1)=C1/Nc2ccccc2-c2ccccc21	x	n	n	n	n	n	x
OC(CNC1Cc2ccccc2C1)COc1ccc(Cl)cc1 (centres undefined)	-5.33	n	n	x	n	n	0.0488
COc1cc(C)c(Br)cc1S(=O)(=O)N1CCCC1	x	n	n	n	n	n	x
CCOC(=O)N1CCN(c2ccc(Cl)c(Cl)c2)CC1	x	n	n	n	n	n	x
C=CCn1c(SCC(=O)N2CCc3ccccc3C2)nc2sc(C)c(C)c2c1=O	x	n	n	n	n	n	x
O=S(=O)(Nc1cc(Sc2ncn[nH]2)c(O)c2ccccc12)c1ccccc1	-4.34	70.6	n	n	n	n	0.0464
O=c1cc(-c2ccc(O)c(O)c2)oc2cc(O)c(C3OC(CO)C(O)C(O)C3O)c(O)c12 (centres undefined)	x	n	n	n	n	n	x
COc1ccc(NC(=S)NCCCCCC(=O)C[N+](=O)[O-])cc1	1.15	n	n	n	n	n	n
COCCNC(=O)Cn1cc(S(=O)(=O)N2CCN(c3ccccc3F)CC2)c2ccccc2c1=O	-2.3	n	n	n	n	n	n
COc1ccc(CN2CCSCC2)cc1C	3.3	n	n	n	n	n	n
Cc1cccc(NC(=O)CNC(=O)COc2ccc(-c3ccc(C#N)cc3)cc2)c1C	n	n	n	n	n	n	x
CCCCNC(=O)C1CCN(S(=O)(=O)c2c(C)noc2/C=C\c2ccc(OC)cc2)CC1	x	n	n	n	n	n	n
Cc1ccc2c(C(=O)N3CCN(c4ccccc4)CC3)cc(-c3cccnc3)nc2c1C	1.9	n	n	n	n	n	n
CN(CC(=O)NCCc1ccccc1)S(=O)(=O)c1cccs1	x	n	n	n	n	n	x

Compound activity as filed in PubChem BioAssay.
